# Bioassay records (PubChem)
# HP1b binding inh = HTS for Inhibitors of HP1-beta Chromodomain Interactions with Methylated Histone Tails. Chromobox protein homolog 1 (Homo sapiens), P83916. 390,000 compounds, 0.56% hits. Potency, µM (doses to about 114 µM), without a hit: top-dose activity change, negative = inhibition, most hits filed as inhibitors. AlphaScreen HP1-beta / biotin-H3K9me3 peptide binding. AID 540317, 2011; note: nearly all actives have a fitted effect of over 70% in size
#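 Compound inhibition of the preformed complex between 50 nM HP1-beta and 50 nM biotinylated H3K9me3 peptide was read by AlphaScreen. Buffer was PBS pH 7.4 with 0.01% Tween-20. Incubations ran 30 min at room temperature, with 10 ug/mL donor/acceptor beads.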
# G9a inh = qHTS Assay for Inhibitors of Histone Lysine Methyltransferase G9a; Histone-lysine N-methyltransferase EHMT2 (Homo sapiens), Q96KQ7; G9a H3K9 monomethylation, AlphaScreen, 2 h; Potency, µM (doses to about 102 µM), without a hit: at the highest dose activity, negative = inhibition, hits mostly inhibitors; 350,000 compounds, 8.8% hits; note: % is set by controls: 0 for no effect and ±100 for the full control effect; nearly all actives have a fitted effect of over 75% in size
#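 G9a (20 nM) preincubated 15 min RT with compounds, then 500 nM biotinylated H3K9 peptide and 20 uM SAM added; 2 h RT reaction. Monomethyl-H3K9 product detected by AlphaScreen with anti-H3K9me1 antibody, streptavidin donor and anti-rabbit IgG acceptor beads.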
# JMJD2A Tudor inh = qHTS Assay for Inhibitors of JMJD2A-Tudor Domain | Lysine-specific demethylase 4A (Homo sapiens), O75164 | AlphaScreen JMJD2A-Tudor / H3K4me3 peptide binding | Potency, µM (series often up to 114 µM), inactives show at the highest dose activity change, negative = inhibition, actives largely listed as inhibitors | 390,000 compounds, 4.4% hits; note: % is set by controls: 0 for no effect and ±100 for the full control effect; nearly all actives have a fitted effect of over 50% in size
# BAZ2B inh = qHTS Assay for Inhibitors of BAZ2B. AlphaScreen BAZ2B-H3K14Ac peptide displacement. Potency, µM (top dose mostly 114 µM), inactives show at the top dose activity change, negative = inhibition, most hits filed as inhibitors. 360,000 compounds, 4.4% hits. AID 504333, 2011; note: % is set by controls: 0 for no effect and ±100 for the full control effect; nearly all actives have a fitted effect of over 60% in size
# Target sequence (Q9UIF8 whole entry, looked up): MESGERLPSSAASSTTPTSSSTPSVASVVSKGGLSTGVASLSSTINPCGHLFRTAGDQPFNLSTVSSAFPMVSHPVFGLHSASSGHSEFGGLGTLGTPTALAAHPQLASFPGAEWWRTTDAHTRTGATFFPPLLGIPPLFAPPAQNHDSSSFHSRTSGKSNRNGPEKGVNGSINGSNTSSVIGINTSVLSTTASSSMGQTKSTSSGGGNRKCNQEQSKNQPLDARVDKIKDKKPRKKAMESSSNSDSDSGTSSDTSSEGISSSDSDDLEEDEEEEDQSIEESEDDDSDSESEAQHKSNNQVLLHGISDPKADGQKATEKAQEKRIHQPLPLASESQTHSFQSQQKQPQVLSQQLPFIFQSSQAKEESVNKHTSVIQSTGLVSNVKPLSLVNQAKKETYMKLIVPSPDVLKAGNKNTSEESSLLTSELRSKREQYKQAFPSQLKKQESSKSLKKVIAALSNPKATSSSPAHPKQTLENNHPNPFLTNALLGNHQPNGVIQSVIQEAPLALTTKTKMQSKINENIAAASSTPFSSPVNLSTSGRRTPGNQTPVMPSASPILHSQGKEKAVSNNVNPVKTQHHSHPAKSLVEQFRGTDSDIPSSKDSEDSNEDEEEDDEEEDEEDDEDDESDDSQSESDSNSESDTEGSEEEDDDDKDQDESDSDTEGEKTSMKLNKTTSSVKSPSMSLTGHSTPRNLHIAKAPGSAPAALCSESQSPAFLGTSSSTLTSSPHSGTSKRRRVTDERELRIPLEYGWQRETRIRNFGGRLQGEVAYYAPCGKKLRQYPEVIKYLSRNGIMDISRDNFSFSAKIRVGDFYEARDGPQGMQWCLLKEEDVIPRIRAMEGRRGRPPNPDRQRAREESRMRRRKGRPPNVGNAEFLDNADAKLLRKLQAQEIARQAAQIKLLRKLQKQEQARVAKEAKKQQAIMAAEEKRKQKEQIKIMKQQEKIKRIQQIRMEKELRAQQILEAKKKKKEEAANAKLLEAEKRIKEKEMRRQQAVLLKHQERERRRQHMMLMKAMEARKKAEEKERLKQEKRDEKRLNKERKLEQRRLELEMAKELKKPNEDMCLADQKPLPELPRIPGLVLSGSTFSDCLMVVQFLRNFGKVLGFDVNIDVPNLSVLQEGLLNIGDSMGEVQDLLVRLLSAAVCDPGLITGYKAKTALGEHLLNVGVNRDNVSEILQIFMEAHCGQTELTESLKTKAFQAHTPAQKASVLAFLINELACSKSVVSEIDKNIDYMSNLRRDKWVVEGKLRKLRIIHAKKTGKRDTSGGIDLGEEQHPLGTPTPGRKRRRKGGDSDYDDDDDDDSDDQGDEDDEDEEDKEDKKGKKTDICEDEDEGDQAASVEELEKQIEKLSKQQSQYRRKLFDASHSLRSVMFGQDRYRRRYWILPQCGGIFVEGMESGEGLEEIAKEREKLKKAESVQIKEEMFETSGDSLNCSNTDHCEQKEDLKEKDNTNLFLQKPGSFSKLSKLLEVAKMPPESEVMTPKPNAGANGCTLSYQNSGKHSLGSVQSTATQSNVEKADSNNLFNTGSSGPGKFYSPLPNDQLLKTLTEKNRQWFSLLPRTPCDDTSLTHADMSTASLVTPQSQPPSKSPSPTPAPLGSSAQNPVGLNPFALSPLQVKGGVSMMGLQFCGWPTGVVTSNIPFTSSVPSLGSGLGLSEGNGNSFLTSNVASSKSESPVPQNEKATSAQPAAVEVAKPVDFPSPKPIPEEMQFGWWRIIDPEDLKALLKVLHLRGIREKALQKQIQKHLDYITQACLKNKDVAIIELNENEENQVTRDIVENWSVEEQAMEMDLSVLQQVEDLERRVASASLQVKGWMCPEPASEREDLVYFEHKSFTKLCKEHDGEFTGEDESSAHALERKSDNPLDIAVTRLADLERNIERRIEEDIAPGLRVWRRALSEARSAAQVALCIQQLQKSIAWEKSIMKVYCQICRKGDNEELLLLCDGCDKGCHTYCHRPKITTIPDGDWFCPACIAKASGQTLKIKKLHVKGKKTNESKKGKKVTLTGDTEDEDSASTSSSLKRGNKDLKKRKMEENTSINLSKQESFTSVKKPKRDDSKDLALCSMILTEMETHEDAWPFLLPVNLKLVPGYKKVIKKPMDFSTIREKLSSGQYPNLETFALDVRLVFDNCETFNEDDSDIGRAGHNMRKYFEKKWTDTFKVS
#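 AlphaScreen luminescence quantifies BAZ2B engagement of H3K14Ac peptide; the protein and biotinylated peptide are both at 50 nM final, buffer PBS pH 7.4 with 0.01% Tween-20, all steps at room temperature.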
# ALOX12 inh = Primary qHTS assay for inhibitors of human arachidonate 12S-lipoxygenase (ALOX12): Round 2; Polyunsaturated fatty acid lipoxygenase ALOX12 (Homo sapiens), P18054; purified 12hLO, xylenol orange hydroperoxide absorbance; Potency, µM (highest dose often 108 µM), without a hit: top-dose activity change, negative = inhibition, most hits filed as inhibitors; 580,000 compounds, 1.1% hits; note: % is set by controls: 0 for no effect and ±100 for the full control effect
#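 Hydroperoxide product was detected by ferrous iron/xylenol orange as the 573 to 405 nm absorbance ratio. Arachidonic acid at 40 uM (final) was turned over for 30 min at room temperature by 150 nM human 12hLO, pH 7.0 Hepes buffer, after 15 min compound preincubation.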
# Sfp inh = qHTS Assay for Inhibitors of Bacillus subtilis Sfp phosphopantetheinyl transferase (PPTase). 4'-phosphopantetheinyl transferase ffp (Bacillus subtilis), Q9F4F7. Biochemical Sfp PPTase activity, qHTS. Potency, µM, inactives show largest response in the series, negative = inhibition, hits mostly inhibitors. 310,000 compounds, 3.5% hits;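 note: the enzyme is Sfp with the accession as filed and its product quenches rhodamine fluorescence; 0% = enzyme reaction without inhibitor and -100% = no enzyme wells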
#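 Compounds were incubated with enzyme (final 15 nM) for 15 min at room temperature before substrate addition started the reaction. Fluorescence at 525 nm excitation, 598 nm emission was recorded immediately and after 30 minutes.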
# Active calls of the source: *; ? = inconclusive; . = no result shown; ! = a repeat was not active; [ ] = another dose, or the depositor's remark. The list is not random: actives were taken first. Their share in the collection is about 8.7%. Calls come from the whole dose curve; as a rule, active = well fitted curve in the direction sought with a large enough effect; inconclusive = small, poorly fitted or top-dose-only effect, or another doubt; inactive = no such curve, though single readings can be large; an effect the other way counts as inactive or inconclusive. Potency is the fitted concentration of half-maximal effect.
SMILES,HP1b binding inh,G9a inh,JMJD2A Tudor inh,BAZ2B inh,ALOX12 inh,Sfp inh
O=C(O)c1ccccc1NS(=O)(=O)c1cccc(-n2sc3ccccc3c2=O)c1,-20.2%,1.26µM*,1.41µM*,3.98µM*,0.224µM*,2µM*
S=c1[nH]nc(COc2ccccc2)n1/N=C/c1ccco1,-14.0%,-115.8%,17.8µM*,?,?,-26.5%
O=C(O)CC/C(=N\NC(=O)c1ccncc1)c1ccccc1,11.8%,.,25.1µM*,-6.5%,14.8%,3.4%
CCCn1cc(CN2CCc3nc(NC)nc(C(=O)N4CCCC4)c3C2)c(C)n1,.,.,.,.,188.7%,.
O=C(COc1ccc(S(=O)(=O)NC2CCCCC2)cc1Cl)NCc1cccnc1,11.6%,?,-30.3%,-5.2%,?,17.8µM*
Clc1ccc(-c2noc(CN(Cc3ccccn3)CC3CCCO3)n2)cc1 (stereo unspecified),48.7%,-7.6%,-25.3%,-5.5%,0.5%,?
O=C(Nc1ccccc1)C1CCN(C(=O)CCc2ncc(-c3ccc(Cl)cc3)o2)CC1,.,.,.,.,-9.7%,.
Cc1cc(OC(=O)c2ccc3ccccc3c2)c([N+](=O)[O-])c(=O)[nH]1,30.0%,44.7µM*,-28.7%,-22.4%,-5.0%,11.0%
COc1cccc(N2CCN(C(=O)c3ccc(CS(=O)c4ccccc4C)o3)CC2)c1 (stereo unspecified),-12.2%[57 µM],21.5%,?,-23.2%,8.5%,10.1%
Cc1cccc(-c2cc(Nc3cccc(C(=O)N(C)Cc4ccccc4)c3)ncn2)c1,.,.,.,.,-3.2%,.
CN(C)c1cccc(-c2cc3c(cn2)CN(Cc2ccncc2)CCN3)c1,.,.,.,.,-10.3%[176 µM],.
Cc1ccc(C(=O)C(C)OC(=O)c2cccc(N(C)C)c2)cc1 (stereo unspecified),.,.,.,.,-53.2%,.
Cc1cccc2nc(-c3ccco3)c(Nc3ccc4c(c3)OCO4)n12,?,35.5µM*,44.7µM*,20µM*,?,?
Cc1cc(Nc2ccccc2F)n2nc(Cc3ccccc3)nc2n1,.,.,.,.,55.4%,.
CCOC(=O)c1c(-c2ccccc2)csc1NC(=O)c1cc(-c2ccc(Cl)cc2)on1,-5.0%,17.8µM*,0.0%,4.1%,0.0%,.
CC(Sc1nnc(N)s1)C(=O)c1c(N)n(C)c(=O)n(C)c1=O (stereo unspecified),7.7%,50.1µM*,-10.2%,7.2%,-25.4%,.
CN(C)CC(=O)Nc1sc2c(c1C#N)CCCCC2,.,.,.,.,1.1%,.
COc1ccc(O[C@H]2C=C[C@@H](c3ccccc3)O[C@@H]2CO/N=C(\C)CCN2CCCCc3nc(C)c(C)cc32)cc1,.,39.8µM*,.,?,-5.3%,-11.3%
CSc1ncc(CN2CCc3c([nH]c4ccccc34)C2c2cccc(O)c2)cn1 (stereo unspecified),-19.9%,.,?,39.8µM*,-1.4%,5.6%
CC(=O)Nc1ccc(N/C=C/C(=O)c2ccco2)cc1,26.1%,?,-15.4%,?,11.9%,-16.9%
CN(C)c1ccc(/C(=N\O)c2ccccc2)cc1,-35.2%,14.1µM*,50.1µM*,-10.4%,?,-23.6%
O=C(c1ccc(CNc2nccc(-c3cccnc3)n2)cc1)N1CCCCC1,.,.,.,.,31.2%,.
S=C1SCN(Cc2cccnc2)CN1Cc1ccccc1,24.0%,1.1%,-4.8%,-27.8%,-17.3%,-19.9%
CC(C)N(Cc1ccccc1)C(=O)CCn1cnc2c1c(=O)n(C)c(=O)n2C,.,.,.,.,11.1%,.
Cc1oc(-c2ccc(F)cc2)cc1-c1nn2c(-c3ccco3)nnc2s1,.,.,.,.,11.2µM*,.
SMILES,HP1b binding inh,G9a inh,JMJD2A Tudor inh,BAZ2B inh,ALOX12 inh,Sfp inh
CCN(CC)C(CN)c1ccco1 (stereo unspecified),.,.,.,.,-2.5%,.
CCOc1cc(C(=O)Oc2ccccc2OC)cc(Br)c1OC,.,.,.,.,-5.8%,.
CCCCc1nc(SCC(=O)Nc2nnc(CCCC)s2)n[nH]1,43.3%,?,2.7%,-28.1%,-10.6%,13.7%
COc1cc(OC)cc(-c2nnc(SCC(=O)N3CCC(C)CC3)o2)c1,-2.6%,22.4µM*,-2.1%,-6.6%,-3.1%,.
Cc1nc2sc(C(c3ccco3)N3CCN(c4ccccc4F)CC3)c(O)n2n1 (stereo unspecified),9.6%,44.7µM*,-17.9%,-30.4%,-4.5%,-9.1%
COc1c(C)cc(NC(=O)c2ccc3c(c2)NC(=O)CO3)cc1C,16.3%,-2.1%,-17.8%,-13.8%,-4.3%,11.5%
Cc1ccc(NC(=O)C2CCCN2S(=O)(=O)c2ccc3nc(-c4ccccc4)[nH]c3c2)cc1C (stereo unspecified),18.8%,-33.9%[59 µM],-31.9%,79.4µM*,-24.3%,.
O=C1NCc2ccccc2CC12CCN(Cc1ccnc3ccccc13)CC2,.,.,.,.,28.2µM*,.
COc1ccc(-c2nc(C(=O)N3CCCCCC3)nn2-c2ccccc2Cl)cc1,.,.,.,.,0.9%,.
N=c1c[n+](N2CCOCC2)[n-]o1,2.2%,8.91µM*!,56.2µM*,50.1µM*,-15.8%,-10.9%
COc1ccc(OC)c(-n2c(-c3cccc(S(=O)(=O)N(C)C)c3)n[nH]c2=S)c1,-19.1%,2.51µM*,?,.,-1.8%,-11.3%
CCCCn1c(/C=C/c2ccco2)nc2ccccc21,27.4%,8.91µM*,-21.3%,-22.3%,?,-24.8%
COc1ccc(-n2cc(-c3ccccc3)c3c(NN4CCOCC4)ncnc32)cc1,?,50.1µM*,?,?,-1.0%,1.7%
Cn1c(SCC(=O)c2ccccc2)nnc1-c1ccncc1,32.4%,20.4%[59 µM],-20.4%,1.7%,10.6%,24.4%
CCOC(=O)c1c(NC(=O)CSc2ncn[nH]2)sc(C(=O)N(C)C)c1C,12.4%,50.1µM*,-5.5%,8.2%,1.4%,.
